# High-throughput results as filed in PubChem BioAssay.
# Tau fibril FP = qHTS for Inhibitors of Tau Fibril Formation, Fluorescence Polarization; K18 P301L tau heparin fibrillization, Alexa594 FP, 6 h; Potency, µM (doses to about 57.7 µM), usual class: inhibitors; 280,000 tested, 0.39% active; AID 1468, 2008; also: nearly all actives have a fitted effect of over 55% in size
# Target sequence (P10636 561-689 P618L limits assumed): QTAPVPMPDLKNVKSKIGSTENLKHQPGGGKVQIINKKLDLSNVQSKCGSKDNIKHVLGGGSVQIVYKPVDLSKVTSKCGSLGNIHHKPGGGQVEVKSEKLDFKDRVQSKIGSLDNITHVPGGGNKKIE
#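 K18 P301L tau (15 uM unlabeled/0.24 uM Alexa 594-labeled, final) + compound + heparin 20 uM final; 100 mM NaOAc pH 7; 6 hr 37 C; ThT 30 uM final added, 1 hr RT; FP ex 555/em 632 nm.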
# TRb-SRC2 inh = qHTS for Inhibitors of the Interaction of Thyroid Hormone Receptor and Steroid Receptor Coregulator 2; Thyroid hormone receptor beta (Homo sapiens), P10828; TRbeta-SRC2 peptide binding, fluorescence polarization; receptor liganded with 1 µM T3; Potency, µM (doses to about 106 µM), usual class: inhibitors; 280,000 tested, 0.065% active; also: nearly all actives have a fitted effect of over 50% in size
# Target sequence (P10828 whole entry, looked up): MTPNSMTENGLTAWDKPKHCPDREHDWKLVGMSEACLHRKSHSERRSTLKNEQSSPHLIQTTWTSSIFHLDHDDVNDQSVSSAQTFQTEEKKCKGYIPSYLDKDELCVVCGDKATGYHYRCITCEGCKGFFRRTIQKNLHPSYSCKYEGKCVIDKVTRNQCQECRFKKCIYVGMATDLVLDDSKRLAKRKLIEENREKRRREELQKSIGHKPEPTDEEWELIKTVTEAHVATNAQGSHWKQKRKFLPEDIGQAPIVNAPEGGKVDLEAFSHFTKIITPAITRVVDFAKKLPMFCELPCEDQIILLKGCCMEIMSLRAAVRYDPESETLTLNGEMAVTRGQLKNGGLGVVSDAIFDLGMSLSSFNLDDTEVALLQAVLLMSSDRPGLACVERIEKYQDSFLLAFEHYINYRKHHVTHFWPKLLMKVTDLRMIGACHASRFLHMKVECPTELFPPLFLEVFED
#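 Read-out is fluorescence polarization (555 nm excitation, 632 nm emission) of a Texas Red SRC2 coactivator peptide; loss of signal reflects blocked binding to human TRb ligand-binding domain in the presence of 1 uM T3.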
# Tau ThT inhib = qHTS for Inhibitors of Tau Fibril Formation, Thioflavin T Binding | Microtubule-associated protein tau (Homo sapiens), P10636 | recombinant tau K18 P301L, heparin-induced fibrillization, ThT fluorescence | Potency, µM (doses to about 57.4 µM), most hits filed as inhibitors | 270,000 tested, 2.1% active; also: nearly all actives have a fitted effect of over 55% in size
#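 Recombinant human tau K18 fragment […] carrying P301L, 15 uM unlabeled plus 0.24 uM Alexa 594-labeled, was fibrillized with 20 uM heparin in 100 mM sodium acetate pH 7 for 6 hr at 37 C; 30 uM ThT fluorescence read after 1 hr.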
# TR SRC2 fluor cs = Total Fluorescence Counterscreen for Inhibitors of the Interaction of Thyroid Hormone Receptor and Steroid Receptor Coregulator 2. Potency, µM (highest dose often 106 µM). TRb/SRC2 Texas Red total fluorescence interference. 280,000 tested, 0.29% active; active = well fitted curve in either direction with a large enough effect; inconclusive = small, poorly fitted or top-dose-only effect
#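 Flags fluorescent or light-absorbing compounds by total fluorescence, S + 2P, at 555 nm excitation and 632 nm emission. Mixture: 20 nM Texas Red SRC2 peptide, 0.6 uM human TRb LBD, 1 uM T3, 5% DMSO; compound exposure 5 h at ambient temperature.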
# Tau fluor counter = Counterscreen qHTS for Inhibitors of Tau Fibril Formation, Fluorescence Polarization | tau K18 P301L (four-repeat tau fragment) Alexa594 fluorescence, heparin fibrillization | Potency, µM (doses to about 57.7 µM) | 280,000 tested, 0.93% active | AID 1463, 2008; also: nearly all actives have a fitted effect of over 55% in size
#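 Human K18 P301L tau (15 uM unlabeled plus 0.24 uM Alexa 594-labeled, final) in 100 mM sodium acetate pH 7 was mixed with compound and 20 uM heparin and incubated 6 hr at 37 C.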
# A number is an active result; 0 = inactive; ? = inconclusive; - = no result given; [ ] = remark or other dose. In the library only some 3% were active in any assay of this set; here they are far more common. Unless noted, calls follow the shape of the dose curve; as a rule, active = well fitted curve in the direction sought with a large enough effect; inconclusive = small, poorly fitted or top-dose-only effect, or another doubt; inactive = no such curve, though single readings can be large; an effect the other way counts as inactive or inconclusive.
SMILES,Tau fibril FP,TRb-SRC2 inh,Tau ThT inhib,TR SRC2 fluor cs,Tau fluor counter
CC(/C=N/NC(=O)Cc1cccn1C)=C\c1ccco1,?,0,28µM,0,0
Cc1cc(/C=C2\SC(=S)NC2=O)c(C)n1-c1ccccc1,?,0,7.08µM,0,?
N#C/C(=C/c1ccc(O)c([N+](=O)[O-])c1)C(=O)Nc1ccccc1,0,0,8.91µM,0,?
CCCNC(=O)Cn1sc2nc(C)cc(C)c2c1=O,16µM,0,-,0,0
CC(C)CCn1c(O)c(N=Nc2ccccn2)c2ccccc21,0,0,?,0,0
Cc1nc(-c2ccc(F)cc2)sc1CCNC(=O)c1ccco1,0,0,?,0,0
CCOc1ccc2nc(Cl)c(C3CC(c4ccc(OC)cc4)=NN3S(C)(=O)=O)cc2c1 (stereo unspecified),35µM,0[1.83 µM],0,0[1.83 µM],?
Cc1ccc(/C=C2/NC(=O)N(c3ccccc3)C2=O)o1,?,0,25µM,0,0
CCCC(=Nc1ccc(N)cc1)C1=C(O)C(C(=O)OC)C(C)(C)CC1=O (stereo unspecified),14µM,35µM,7.9µM,45µM[fluorescent],7.1µM[quencher]
CCOC(=O)c1c(C)[nH]c(C2=NNC(=Nc3ccccc3)SC2)c1C,?,0,4µM,0,7.9µM[quencher]
Cc1nn(CCC(=O)NCc2cccc(Br)c2)c(=O)c2nn(-c3ccccc3)c(C)c12,0,0,0,0,0
Cn1c(/C(C#N)=C/c2ccc(C(F)(F)F)cc2)nc2ccccc21,0,0,?,0,0
Cc1ccc(S(=O)(=O)Nc2nc(C)c(NC(=O)OCCCl)s2)cc1,0,0,0,0,0
CCN(CC)CCCNc1oc(/C=C/c2ccc(OC)c(OC)c2)nc1C#N,0,0,0,0,0
Cc1ccc(NS(=O)(=O)c2ccc(Br)s2)nc1,?,0,28µM,0,0
COc1ccc(COC2OC[C@]3(C)[C@H]4C5=C(CN3C(=O)OC(C)(C)C)[C@H](C)C(CO)C(CO)C5CC[C@@H]24)cc1 (stereo partly specified),0,0,0,0,0
Cc1ccc(-n2c(CCC(=O)O)ccc2-c2cccs2)cc1Cl,0,0,?,0,0
O=C(N/N=C/c1ccc(N2CCOCC2)o1)c1cccc([N+](=O)[O-])c1,?,0,8.9µM,0,0
O=C(/C=C/c1ccc2c(c1)OCO2)Nc1c(C(=O)O)[nH]c2ccccc12,0,0,13µM,0,0
CN(C)CCNc1nc2sc3c(c2c(=O)n1CCc1ccccc1)CCCCC3,?,0,?,0,13µM[quencher]
COc1ccccc1OCCn1cc(/C=N/NC(=O)c2ccncc2)c2ccccc21,?,0,?,0,13µM[quencher]
Cc1ccccc1N1CC(=O)N(c2ccccc2C)CC1=O,0,0,0,0,0
CCc1ccc(OC2=NS(=O)(=O)c3ccccc32)cc1,0,0,0,0,0
CC(C)c1ccc(NC(=O)[C@H]2O[C@@H]3OC(C)(C)O[C@@H]3[C@H]3OC(C)(C)O[C@H]32)cc1,0,0,0,0,0
COc1ccccc1-c1c(-c2ccc(O)cc2O)n[nH]c1C(F)(F)F,0,0,0,0,8.9µM[quencher]
SMILES,Tau fibril FP,TRb-SRC2 inh,Tau ThT inhib,TR SRC2 fluor cs,Tau fluor counter
COc1ccc(OC)c(NC(=O)CCc2c(C)nn(-c3ccc(N4CCCC4)nn3)c2C)c1,0,0,?,0,0
Nc1c(C(=O)O)ccc2c1C(=O)c1ccccc1C2=O,0,0,10µM,?,0
C=CCCC(=O)Nc1nc(C)c(-c2csc(Nc3ccccc3OC)n2)s1,?,0,7.1µM,0,13µM[quencher]
Cc1ccc([N+](=O)[O-])cc1N,0,0,0,0,0
Cc1ccc(-n2nnnc2C(Cl)c2nnnn2-c2ccc(C)cc2)cc1,?,0,20µM,0,0
O=C(Nc1cccc(C(F)(F)F)c1)c1cccnc1NCCc1ccccc1,14µM,0,0,0,?
COc1ccc(-c2c(C)nn3c(-c4ccccc4)cc(-c4ccccc4)nc23)cc1OC,0,0,0,0,?
CC1(C)OC(=O)N(c2ccccc2)C12C=Cc1cc(Br)ccc1O2 (stereo unspecified),0,0,0,0,0
COc1ccc(-c2cnnc(N/N=C/c3ccc(-c4ccc([N+](=O)[O-])cc4)o3)n2)cc1,0,0,0,0,0
CCOC(=O)c1cccc(NC(=O)NC(C)c2c(-n3cccc3)sc3c2CCN(C)C3)c1 (stereo unspecified),?,0,0,?,?
N#C/C(=C/c1ccc([N+](=O)[O-])cc1)C(=O)Nc1ccccc1O,0,0,?,0,0
O=C(Cc1ccc(NC(=O)N2CCCCc3ccccc32)cc1)NCc1ccccc1Br,0,0,0,0,0
Cc1nn(-c2ccccc2)c2c1C(c1ccc(O)c(O)c1)N1C(=N2)C(Nc2ccccc2)=Nc2ccccc21 (stereo unspecified),0,0,?,0,14µM[quencher]
CCN1CCN(c2cc(C)c3cc(NC(=O)c4cccc(OC)c4)ccc3n2)CC1,0,0,-,0,?
O=C(NCCSc1c[nH]c2ccccc12)c1ccc(Cl)cc1,0,0,?,0,20µM[quencher]
Oc1c(/C=N/c2ccccn2)sc2ccccc12,?,0,5.62µM,0,2.82µM[fluorescent]
CCN1CCN(c2cc(C)c3cc(NC(=O)c4cc(OC)c(OC)c(OC)c4)ccc3n2)CC1,0,0,?,0,?
CCOc1ccc2noc3c2c1C(=O)c1ccccc1-3,?,50µM,?,?,?
COc1ccc(-n2cc(C(=O)NC(C)c3ccccc3)c3ccccc3c2=O)cc1 (stereo unspecified),0,0,?,0,0
CCOc1ccc2nc(N3CCCC(C(=O)Nc4cc(Cl)c(OC)cc4OC)C3)sc2c1 (stereo unspecified),0,0,?,?,?
CC(=O)c1ccc(NC(=O)CC2Nc3cccc4cccc(c34)NC2=O)cc1 (stereo unspecified),?,0,14.1µM,0,25.1µM[quencher]
CCOC(=O)c1cccc(NC(=O)COc2ccc([N+](=O)[O-])cc2)c1,0,0,?,0,?
CC(=O)c1ccc(NC(=O)C2=CC(c3ccc(C)cc3)=NS(=O)(=O)N2C)cc1,0,0,0,0,0
Nc1c(C(=O)Nc2ccc(F)cc2)sc2nc(-c3ccco3)ccc12,0,0,6.31µM,0,?
CCN1/C(=C/C=C/c2oc3ccc4ccccc4c3[n+]2CC)Oc2ccc3ccccc3c21,?,10µM,1.1µM,50µM[fluorescent],2.8µM[fluorescent]
CCNc1ccc(N=Nc2c(C)n(C)n(-c3ccccc3)c2=O)cc1,0,0,15.8µM,0,0
CCCCN1C(=O)/C(=C/C=C2\SCCN2C)SC1=S,?,0,14µM,0,?
